Shown are actives, neighbours in structure and some others; about 4.2% of the full set was active somewhere.
hgDAF-12 ag = hgDAF-12 agonism, primary luciferase screen | HEK293 GAL4-hgDAF12 UAS-luciferase reporter, agonist luminescence; normalized to butyrate control | activation, % at 6.8 µM | 1.8% of 370,000 active;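 active means activation above a cutoff set at the mean of all screened compounds plus 3 SD, cut at about 10% in these data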;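 further: 0% = DMSO wells and 100% = sodium butyrate wells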
hcDAF-12 act = activates DAF-12 receptor from parasite H. contortus; 1.4% of 370,000 active; activation, % at 6.8 µM; HEK293 hcDAF-12 lit1-tk-luc reporter, luminescence; 0% DMSO, 100% Δ7-dafachronic acid; AID 652067;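 active means activation above the mean of all tested compounds plus 3 SD, cut at about 5.5% in these data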;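 further: 100% = response to 3 µM Δ7-dafachronic acid high control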
ssDAF-12 act = activators of S. stercoralis DAF-12 nuclear receptor | AID 652126 | HEK293 ssDAF-12/GRIP1 lit1-tk-luc reporter, luminescence; % of 3 µM dafachronic acid response | 1% of 370,000 active | activation, % at 6.8 µM;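 active means activation above the mean over all tested compounds plus 3 SD, cut at about 0.9% in these data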;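 further: 0% = DMSO-only wells and 100% = 3 µM delta7-dafachronic acid wells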
DAX1 StAR inh = blocks DAX1 repression of SF-1 activated StAR promoter | 1.1% of 370,000 active | AID 652010 | inhibition, % at 6.8 µM | HEK293T StAR-luciferase reporter, SF-1/DAX-1 repression relief;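 active means inhibition above the mean over all tested compounds plus 3 SD, cut at about 3.6% in these data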;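 further: 0% = DAX-1 cells with DMSO and 100% = cells lacking DAX-1 with DMSO; higher inhibition means more luminescence from relief of DAX-1 repression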
esBAF inh = blocks esBAF chromatin remodeling in mouse ES cells; reporter increase, % at 12.5 µM; 2% of 350,000 active; Bmi1-luciferase knock-in reporter, 24 h; 100% = twice the neutral-well signal; in the data active means activation above about 40%; inconclusive means no clear call, values can overlap the other calls;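 further: 0% = median of the plate's neutral control wells and 100% = double that signal; a rise in the Bmi1 reporter signal indicates esBAF inhibition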
Wnt act = activates Wnt/beta-catenin signaling in a reporter cell assay. activation, % at 9.35 µM. activator, plate reader. 1.2% of 300,000 active; in the data active means activation above about 30%, passing the limit was not always enough; inconclusive means no clear call, values can overlap the other calls;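 further: 0% = neutral control wells and 100% = positive control wells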
DAX1 conf = confirmation of human DAX1 (NR0B1) inhibitors; inhibition, % at 6.8 µM; 87% of 2,400 active; shares compounds with DAX1 StAR inh; AID 652134; HEK293T StAR-promoter luciferase reporter, SF-1/DAX-1 repression;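 active means inhibition above the average of every tested compound plus 3 SD, cut at about 3.8% in these data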;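 further: 0% = DAX-1 cells with DMSO and 100% = no DAX-1 control cells with DMSO; active compounds raise luminescence by relieving repression of the StAR reporter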
Target sequence (P51843 whole entry, looked up): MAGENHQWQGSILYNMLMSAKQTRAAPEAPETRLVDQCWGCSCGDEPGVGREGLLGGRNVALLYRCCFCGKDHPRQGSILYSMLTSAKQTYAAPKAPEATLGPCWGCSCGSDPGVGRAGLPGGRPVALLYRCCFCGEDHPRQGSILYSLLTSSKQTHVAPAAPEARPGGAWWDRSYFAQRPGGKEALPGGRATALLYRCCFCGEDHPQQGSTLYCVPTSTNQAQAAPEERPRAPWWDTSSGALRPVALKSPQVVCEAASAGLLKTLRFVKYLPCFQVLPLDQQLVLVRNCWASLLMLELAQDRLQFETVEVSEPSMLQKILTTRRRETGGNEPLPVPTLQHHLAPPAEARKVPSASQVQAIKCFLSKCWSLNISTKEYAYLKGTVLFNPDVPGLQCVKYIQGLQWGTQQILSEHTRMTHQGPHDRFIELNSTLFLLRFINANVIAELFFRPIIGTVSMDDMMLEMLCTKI
SF1 AF2mut Luc = counter-screen for DAX1 inhibitors: nonselective inhibitors with SF-1 AF2 mutant | shares compounds with DAX1 StAR inh | HEK293 StAR-luciferase, luminescence | inhibition, % at 6.8 µM | 78% of 2,400 active | AID 652136;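 active means inhibition above the mean of all tested compounds plus 3 SD, cut at about 3% in these data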;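 further: 0% = DAX-1 transfected cells with DMSO and 100% = cells without DAX-1 with DMSO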
Starred values were filed as active, the others as inactive; ? = inconclusive; / = no result given.

SMILES	hgDAF-12 ag	hcDAF-12 act	ssDAF-12 act	DAX1 StAR inh	esBAF inh	Wnt act	DAX1 conf	SF1 AF2mut Luc
O=C(N[C@@H]1CC[C@@H](CCn2cc(C3CC3)nn2)O[C@H]1CO)c1cccnc1	/	/	/	/	-3	/	/	/
O=C(Nc1cccc(C(=O)O)c1)Nc1ccc2c(c1)OCO2	4	4	-1	6.8*	-69	-7	6.3*	5.5*
NC(=O)c1ccccc1N/C=C/C(=O)c1ccc(F)cc1	11*	4	0	5.2*	31	54*	9.7*	6.4*
COc1ccccc1C(=O)Nc1ccc2c(c1)C(=O)N(C)C[C@H](OC)[C@@H](C)CN[C@@H](C)CO2	/	/	/	/	14	/	/	/
O=C(N/N=C/c1c[nH]c2ccccc12)c1ccccc1	5	2	0	0	30	6	/	/
O=C(CSc1nc2[nH]c(=O)cc(O)c2s1)Nc1cccc(Br)c1	-1	0	-1	5.7*	-3	-1	2	2
O=C(N/N=C/c1ccc2c(c1)OCO2)c1ccccn1	10	4	0	4.7*	-60	-1	11*	2
COc1cccc(NC(=O)COC(=O)c2c(F)cccc2F)c1	-2	-1	-1	-1	/	/	/	/
O=C(c1ccccc1)c1ccccc1	-1	/	/	/	0	-2	/	/
CN(C(=O)c1cc(COc2c(F)cccc2F)on1)C1CCOC1 (configuration not stated)	5	3	-1	5.1*	28	9	-1	2
O=C(Nc1ccccc1)c1ccc(NC(=O)C2CC2)cc1	5	0	-1	6.5*	39	24	7.7*	5.2*
CCOc1ccc(N(CC(=O)Nc2ccccc2OCC)S(=O)(=O)c2c(C)noc2C)cc1	1	1	0	13*	-36	-13	16*	-7
COc1cc(OC)cc(-c2cc3ncccc3cn2)c1	8	0	-1	0	30	11	/	/
C[C@@H]1CN([C@H](C)CO)C(=O)c2cc(NS(=O)(=O)c3ccc(Cl)cc3)ccc2O[C@H]1CN(C)S(=O)(=O)c1cccs1	/	/	/	/	-1	/	/	/
CN[C@H]1CCc2cc(OC)c(OC)c(OC)c2-c2ccc(OC)c(=O)cc21	-3	0	0	6.8*	-14	-23	19*	-8
FC(F)(F)c1ccccc1Cc1c(-c2ccc(Cl)cc2)nc2ccc(Cl)cn12	12*	1	1	4.8*	64*	11	4.1*	3.8*
CCSc1nnc(NC(=O)CCN2C(=O)C3CCCCC3C2=O)s1 (configuration not stated)	4	0	-1	4.8*	30	5	3	2
O=C(COC(=O)c1cc(=O)[nH]c2ccccc12)NCc1ccc(F)cc1	-2	1	-1	0	-6	0	/	/
COc1ccc(OCc2cc(C(=O)N3CCC(c4ccccc4)CC3)no2)c(Cl)c1	7	1	-1	3	31	19	/	/
CC(=O)c1c(C)[nH]c(C(=O)OCc2nc3ccsc3c(=O)[nH]2)c1C	12*	1	0	7.1*	28	7	4.7*	3.2*
COc1ccccc1-c1cn(CC[C@@H]2CC[C@H](NC(=O)c3cnccn3)[C@H](CO)O2)nn1	/	/	/	/	-5	/	/	/
COc1cccc(S(=O)(=O)N2CC[C@@H]3[C@H](CO)N(C)c4ccc(C#Cc5cccnc5)cc4[C@@H]32)c1	/	/	/	/	10	/	/	/
O=C(NNC(=S)Nc1ccc(Cl)cc1)c1ccccc1	8	5	0	4.5*	31	0	7.1*	4.2*
COCC#Cc1cnc2c(c1)C(=O)N([C@H](C)CO)C[C@@H](C)[C@H](CN(C)C)O2	/	/	/	/	3	/	/	/

Compound activity: PubChem, several laboratories
